# Screening results: PubChem, National Center for Advancing Translational Sciences (NCATS)
# HCMV inh = blocks human cytomegalovirus replication; HFF cells, HCMV-luciferase reporter, 72 h; hits give low values; activity change, negative = inhibition, % at 57.5 µM; 410,000 compounds, 4.5% hits; AID 1259415; in the data active = activity change below about -60%; inconclusive = no clear call, values can overlap the other calls; inactive = above about -39%; note: % is set by controls: 0 for no effect and ±100 for the full control effect
#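 Screen run at 2 compound doses on HFFs infected with reporter HCMV, MOI 1 PFU/cell. Luciferase activity from cell lysates at 72 h post infection gave inhibition relative to buffer-only and Salinomycin wells.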
# Sm TGR inh = inhibitors of Schistosoma mansoni thioredoxin glutathione reductase; Q962Y6; purified TGR, DTNB reduction, TNB absorbance 405 nm; Potency, µM (highest dose often 114 µM), without a hit: at the highest dose activity change, negative = inhibition, most hits filed as inhibitors; 360,000 compounds, 3% hits; AID 485364; note: potency is the fitted concentration of half-maximal effect; % is set by controls: 0 for no effect and ±100 for the full control effect; nearly all actives have a fitted effect of over 60% in size
#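 Kinetic colorimetric format: TGR-catalysed, NADPH-driven DTNB reduction monitored via TNB absorbance. Enzyme dispensed at 20 nM; compound exposure 15 min at room temperature before reaction start.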
# Pf growth 48h = P. falciparum growth inhibition at 48 hours (one generation) | P. falciparum luciferase growth in erythrocytes, 48 h | Potency, µM (series often up to 28.7 µM), without a hit: top-dose activity change, negative = inhibition, usual class: inhibitors | 310,000 compounds, 5.9% hits; note: potency is the fitted concentration of half-maximal effect; % is set by controls: 0 for no effect and ±100 for the full control effect
#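 A one-generation exposure of luciferase-tagged malaria parasites in RPMI 1640/Albumax erythrocyte culture, 37 C and 5% CO2. Inhibition is inferred from decreased luminescence after adding detection reagent.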
# HCV inh = blocks hepatitis C virus; Huh7.5.1 HCVcc-Cre infection, luciferase reporter, 44 h; Potency, µM (series often up to 41.8 µM), inactives show top-dose activity change, negative = inhibition, usual class: inhibitors; 340,000 compounds, 3.4% hits; note: potency is the fitted concentration of half-maximal effect; % is set by controls: 0 for no effect and ±100 for the full control effect
#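 1,000 cells/well; 4 h culture; + compound; + HCVcc-Cre (~0.5 moi); 44 h; luciferase substrate, RT 15 min; read 15 sec.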
# SARS PLP yeast = SARS-CoV PLP inhibition in yeast | S. cerevisiae expressing SARS-CoV PLpro, growth rescue | Potency, µM (doses to about 32.9 µM), for the others: at the highest dose activity, positive = growth rescue, hits mostly activators | 330,000 compounds, 0.19% hits; calls by dose curve; note: potency is the fitted concentration of half-maximal effect; 0% is about no effect; nearly all actives have a fitted effect of over 55% in size
# Pf growth 96h = inhibits malaria parasite growth, 96 h | P. falciparum luciferase reporter growth, 96 h | AID 504834 | 320,000 compounds, 6.9% hits | Potency, µM (highest dose often 28.7 µM), inactives show top-dose activity change, negative = inhibition, usual class: inhibitors; note: potency is the fitted concentration of half-maximal effect; % is set by controls: 0 for no effect and ±100 for the full control effect
#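 Compounds incubated with erythrocytes infected by luciferase-expressing P. falciparum (2% hematocrit, 0.05% parasitemia final) for 96 hours, 37 C in 5% CO2. Growth inhibition scored as decreased luciferase luminescence.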
# * marks the source's active call; other numbers are inactive results; u = inconclusive; x = no result shown; [ ] = dose if it differs, or a comment. The list is not random: actives were taken first. Their share in the collection is about 15%. Unless noted, calls come from the whole dose curve; as a rule, active = well fitted curve in the direction sought with a large enough effect; inconclusive = small, poorly fitted or top-dose-only effect, or another doubt; inactive = no such curve, though single readings can be large; an effect the other way counts as inactive or inconclusive.
SMILES,HCMV inh,Sm TGR inh,Pf growth 48h,HCV inh,SARS PLP yeast,Pf growth 96h
CCCCn1c(O)c(N=Nc2ccccc2O)c2ccccc21,-37,-9%,6.6µM*,u,0%,42%
CC1CCCN(C(=O)N2c3ccccc3Sc3ccccc32)C1 (configuration not stated),-68*,-20%,x,-19%,-28%,u
O=C(NC1CCCCC1)C(=O)c1ccccc1F,40,x,x,x,x,x
CCC(Sc1nnc2c3ccccc3n(CC)c2n1)C(=O)Nc1ccc(NC(C)=O)cc1 (configuration not stated),-37,-1%,x,x,x,x
CCOC(=O)CN(C(=O)CNC(=O)c1ccco1)C(C(=O)NC1CCCCC1)c1cccnc1 (configuration not stated),-18,-9%,21%,17%,1%,-15%
COc1ccc(-c2c3c(=O)n(C)c(=O)n(C)c3cn2C2CCCCC2)cc1,u,-7%,u,25µM*,1%,22%
COC(=O)c1ccc(COc2cc([N+](=O)[O-])cc3cccnc23)o1,u,-8%,20%,2%,1%,3%
Cc1csc(=O)n1CCC(=O)OCC(=O)c1c(N)n(CC(C)C)c(=O)n(C)c1=O,u,-7%,-29%,u,-18%,1%
Cc1cc(C)cc(NC(=O)CSc2oc(-c3cccs3)nc2S(=O)(=O)c2ccc(Br)cc2)c1,8,-11%,x,x,x,x
CN(C)S(=O)(=O)c1cc(NC(=O)C2=COCCO2)ccc1Cl,-5,-2%,-16%,23%,2%,12µM*
COc1cccc(CNC(=O)CC2C(=O)NCCN2Cc2ccoc2)c1OC (configuration not stated),-11,20µM*,u,-1%,0%,12µM*
C[C@]12CC[C@@H]3c4cc(O)c(O)cc4CC[C@H]3[C@@H]1CC[C@@H]2O,-14,u,x,13µM*,2%,x
C=CCN1C[C@@H](C)N(C(c2ccc(C(=O)N(CC)CC)cc2)c2cccc(OC)c2)C[C@@H]1C (some centres not stated),-21,-8%,1.7µM*,21%,x,7%
CC(C(=O)N1CCN(c2ccccc2)CC1)c1ccc([N+](=O)[O-])cc1 (configuration not stated),70,0%,-6%,4%,2%,13µM*
O=C(O)Cn1nc(-c2ccccc2)ccc1=O,57,-26%,-17%,-3%,4%,3.3µM*
CCN(CC)c1ccc(C(=S)NCc2ccccc2)cc1,2,-9%,-12%,-8%,-2%,u
CCOc1cccc(NC(=O)c2cccc(F)c2)c1,-36,x,27%,-8%,0%,4%
O=C(CN1C(=O)NC2(CCCC2)C1=O)NCc1ccc(Cl)cc1,-23,x,x,-3%,-6%,x
O=C(OCC(=O)c1ccccc1Br)c1ccccn1,70,-25%,20%,13%,-6%,8.3µM*
CCn1c(CNc2ccc(Cl)cc2)nnc1SCC#N,0,-2%[57.1 µM],9%,1%,0%,2.9µM*
COc1ccc(C(C)=O)cc1COc1ccc(-n2cnnn2)cc1,29,20µM*,-13%,10µM*,5%,x
Oc1ccc(C(=C(Cl)Cl)c2ccc(O)cc2)cc1,x,-6%,2.9µM*,x,-2%,2.3µM*
CCN(CC)c1ccc(-c2nn3c(-c4n[nH]c5c4CCC5)nnc3s2)cc1,35,0%,u,7.9µM*,-7%,52%
COP(=O)(OC)C(NC(=O)Nc1ccccc1)c1ccccc1 (configuration not stated),-4,8%,13%,12%,0%,5%
O=C(c1c[nH]c(C(=O)C(Cl)(Cl)Cl)c1)c1ccccc1F,8,-18%,-2%[0.00184 µM],7%,0%,-7%
SMILES,HCMV inh,Sm TGR inh,Pf growth 48h,HCV inh,SARS PLP yeast,Pf growth 96h
COc1c(/C=N/NC(=O)c2ccccc2O)c(CCN(C)C(C)=O)cc2c1OCO2,34,9%,32%,17%,-19%,1%
CC(C)C[C@H](NC(=O)c1nc[nH]c1C(=O)NCC(=O)OC(C)(C)C)C(=O)OC(C)(C)C,-6,-26%,u,-10%[8.37 µM],0%,u
Cc1c(N2CCCC2)cc2c(c1NC(=O)c1ccccc1Cl)C(C)(C)CC2(C)C,13,-21%,u,25µM*,-4%,u
COc1ccccc1CNC(=O)CCc1c(C)nc2cc(-c3ccc(Cl)cc3)nn2c1C,18,1%,x,x,x,x
CCOC(=O)c1[nH]cnc1C(=O)N1CCC(C)CC1,-5,0%,28%,7%,3%,u
CC1Nc2ccccc2C(=O)N1NC(=O)c1ccc(Br)cc1 (configuration not stated),77,-15%,29%,17%,-2%,8.3µM*
OCC1OCOC2C(CO)OCOC12 (configuration not stated),-1,x,x,17%,x,x
COc1cc(C(CCN2CCCC(C)C2)c2c(OC)cc(OC)c3c2OC(=O)CC3c2ccc(N(C)C)cc2)cc(OC)c1OC (configuration not stated),x,-15%,9.3µM*,32%,-1%,10µM*
Cc1ccc(C(=O)Nc2nc(C)c(C(=O)N(C)C)s2)o1,85,-1%,-3%,11%,-9%,11%
O=C(NC1CCN(Cc2ccc(Cl)cc2)CC1)c1cn(-c2ccccc2)nc1-c1cccnc1,-13,2%,1.9µM*,11µM*,-2%,u
CCOc1ccccc1CNC(=O)CCCn1ccc2cc(S(=O)(=O)N3CCCC3)ccc21,-6,-2%,u,5%,0%,u
COC(=O)Cc1sc(-c2ccccn2)nc1-c1ccccc1,0,5%,-15%,-14%,2%,2%
O=C(O)c1ccccc1-c1ccccc1C(=O)NCc1ccco1,-8,50µM*,10%,10%,6%,11%
COc1cc(OC)c(OC)cc1CNCCc1ccc2c(c1)OCO2,39,40µM*,-6%,4%,3%,u
C[C@@H]1CCC2[C@@H](C)[C@@H](O)O[C@@H]3O[C@@]4(C)CC[C@@H]1[C@@]23OO4 (some centres not stated),x,x,0.0005µM*,x,x,0.0004µM*
O=C(NC1CCCc2ccccc21)c1cccc(S(=O)(=O)N2CCN(c3ccccc3)CC2)c1 (configuration not stated),x,0%,10µM*,u,u,x
COc1cccc(CNC(=O)Cn2c(=O)oc3cc(S(=O)(=O)N4CCCC4)ccc32)c1,8,-9%,x,x,x,x
COC(=O)C1=C(c2cccc(OCc3ccccc3)c2)C[C@@H]2CC[C@H]1N2C(=O)NCc1cccc(C(F)(F)F)c1,-18,11%,13µM*,u,-3%,u
CC1(C(=O)NCc2cccc(C(F)(F)F)c2)CCN1Cc1ccc2ccccc2c1 (configuration not stated),-72*,x,x,x,x,x
